Experimental findings from paper PMC7862700, “An all-to-all approach to the identification of sequence-specific readers for epigenetic DNA modifications on cytosine” are described below.

Holding throughout (assay): DAPPL (digital affinity profiling via proximity ligation, sequencing); 10 mM Tris-HCl pH 7.5, 50 mM NaCl, 1 mM DTT, 4% glycerol, room temperature, 30 min; GST-TFs on glutathione beads, 16-mer random dsDNA library, 0.1% formaldehyde crosslink after washing; high values mean tight binding
The target in assay [1] is T1, FLI1 (Homo sapiens, UniProt Q01543 1-452).
T1 sequence: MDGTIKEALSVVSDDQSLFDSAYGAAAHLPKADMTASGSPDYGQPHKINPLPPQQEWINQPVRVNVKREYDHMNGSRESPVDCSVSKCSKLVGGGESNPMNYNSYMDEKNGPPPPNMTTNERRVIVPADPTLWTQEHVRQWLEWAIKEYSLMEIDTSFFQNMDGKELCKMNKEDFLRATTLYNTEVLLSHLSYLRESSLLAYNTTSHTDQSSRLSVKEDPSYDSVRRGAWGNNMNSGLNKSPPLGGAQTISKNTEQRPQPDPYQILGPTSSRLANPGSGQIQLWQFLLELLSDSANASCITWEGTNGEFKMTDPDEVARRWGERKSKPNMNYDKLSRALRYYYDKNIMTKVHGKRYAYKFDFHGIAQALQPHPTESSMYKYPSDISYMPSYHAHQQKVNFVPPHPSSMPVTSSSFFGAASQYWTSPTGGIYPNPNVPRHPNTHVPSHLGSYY
As to conditions: protein: recombinant; tags: N-terminal GST; dsDNA, one strand shown. In outline: (§1)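 After expression in yeast as GST fusions, human transcription factors were bound to glutathione beads, DNA-barcoded and mixed with a tag-only sample. The pools were incubated with 200 nmole of a 16-mer random double-stranded DNA library in Tris/NaCl/DTT/glycerol buffer (30 min, room temperature), washed and crosslinked with 0.1% formaldehyde. Proximity ligation with BsaI/T4 ligase ran for 1 h at 37 °C, before PCR amplification and sequencing on an Illumina NextSeq500. Binding signal is a hexamer's read frequency for a factor divided by its frequency for the tag-only sample.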

Assay [2] deals with T2, ELK1 (Homo sapiens, UniProt P19419 1-428).
T2 sequence: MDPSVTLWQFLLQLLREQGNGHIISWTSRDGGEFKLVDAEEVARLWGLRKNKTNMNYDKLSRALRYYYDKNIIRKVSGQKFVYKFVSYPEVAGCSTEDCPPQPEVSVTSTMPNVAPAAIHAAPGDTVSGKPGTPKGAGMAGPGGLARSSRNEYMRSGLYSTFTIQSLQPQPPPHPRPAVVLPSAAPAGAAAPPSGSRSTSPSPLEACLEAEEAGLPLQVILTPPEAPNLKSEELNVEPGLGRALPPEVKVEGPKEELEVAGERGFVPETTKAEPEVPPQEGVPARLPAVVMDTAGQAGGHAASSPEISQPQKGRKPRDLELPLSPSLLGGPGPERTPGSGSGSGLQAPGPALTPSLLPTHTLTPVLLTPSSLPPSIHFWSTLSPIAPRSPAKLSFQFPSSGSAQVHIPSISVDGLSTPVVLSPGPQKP
As to conditions: protein: recombinant; tags: N-terminal GST; dsDNA, one strand shown. The gist of the method:
as §1

In assay [3] the target is T3, GABPA (Homo sapiens, UniProt Q06546 1-454).
T3 sequence: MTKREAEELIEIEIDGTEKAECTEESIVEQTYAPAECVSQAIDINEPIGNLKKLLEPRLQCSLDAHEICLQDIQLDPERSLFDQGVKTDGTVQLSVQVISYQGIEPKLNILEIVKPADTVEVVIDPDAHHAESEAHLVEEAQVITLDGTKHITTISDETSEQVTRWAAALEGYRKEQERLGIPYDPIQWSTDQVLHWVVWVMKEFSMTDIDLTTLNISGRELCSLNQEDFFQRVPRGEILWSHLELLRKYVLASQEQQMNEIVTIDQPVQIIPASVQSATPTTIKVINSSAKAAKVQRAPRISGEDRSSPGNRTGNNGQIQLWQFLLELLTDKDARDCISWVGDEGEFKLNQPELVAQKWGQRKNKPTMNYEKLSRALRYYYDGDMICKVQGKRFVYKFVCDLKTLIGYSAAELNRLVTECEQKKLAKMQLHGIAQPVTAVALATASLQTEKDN
As to conditions: protein: recombinant; tags: N-terminal GST; dsDNA, one strand shown. In outline: as §1

In assay [4] the target is T4, ERG (Homo sapiens, UniProt P11308 1-479).
T4 sequence: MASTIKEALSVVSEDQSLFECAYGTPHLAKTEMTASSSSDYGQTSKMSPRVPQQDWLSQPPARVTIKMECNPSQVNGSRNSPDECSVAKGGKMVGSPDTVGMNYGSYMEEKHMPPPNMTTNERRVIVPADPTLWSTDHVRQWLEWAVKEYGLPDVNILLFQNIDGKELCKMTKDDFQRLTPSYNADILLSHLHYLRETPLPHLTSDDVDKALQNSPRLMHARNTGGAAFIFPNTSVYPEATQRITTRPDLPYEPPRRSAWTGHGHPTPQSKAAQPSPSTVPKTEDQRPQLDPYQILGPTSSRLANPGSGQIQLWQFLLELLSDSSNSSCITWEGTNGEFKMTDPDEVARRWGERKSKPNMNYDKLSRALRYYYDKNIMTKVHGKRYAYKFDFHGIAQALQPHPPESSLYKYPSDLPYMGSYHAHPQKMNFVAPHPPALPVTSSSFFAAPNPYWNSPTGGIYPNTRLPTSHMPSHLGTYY
To be noted: protein: recombinant; tags: N-terminal GST; dsDNA, one strand shown. The gist of the method:
as §1

Assay [5] deals with ELF1 (Homo sapiens, UniProt P32519 1-619). To be noted: protein: recombinant; tags: N-terminal GST; dsDNA, one strand shown. The gist of the method: as §1
Chain of ELF1 (P32519 whole entry): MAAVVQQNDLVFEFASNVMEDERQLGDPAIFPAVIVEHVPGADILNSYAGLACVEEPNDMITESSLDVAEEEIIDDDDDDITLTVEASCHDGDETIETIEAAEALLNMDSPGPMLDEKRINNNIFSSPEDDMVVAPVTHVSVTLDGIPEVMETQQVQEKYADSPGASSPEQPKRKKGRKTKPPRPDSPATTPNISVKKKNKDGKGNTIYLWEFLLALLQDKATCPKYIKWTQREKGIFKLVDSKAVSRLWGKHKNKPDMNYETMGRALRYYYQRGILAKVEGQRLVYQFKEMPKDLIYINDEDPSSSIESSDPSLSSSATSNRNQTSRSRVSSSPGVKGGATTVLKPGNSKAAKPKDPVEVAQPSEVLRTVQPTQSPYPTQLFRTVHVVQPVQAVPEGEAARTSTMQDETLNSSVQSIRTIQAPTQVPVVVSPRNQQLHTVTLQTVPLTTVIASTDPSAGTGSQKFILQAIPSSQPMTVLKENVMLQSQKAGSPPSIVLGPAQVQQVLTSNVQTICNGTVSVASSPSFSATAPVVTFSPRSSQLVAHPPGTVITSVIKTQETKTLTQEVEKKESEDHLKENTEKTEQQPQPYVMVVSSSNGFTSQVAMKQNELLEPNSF
Assay [6] deals with T5, EHF (Homo sapiens, UniProt Q9NZC4 1-300).
T5 sequence: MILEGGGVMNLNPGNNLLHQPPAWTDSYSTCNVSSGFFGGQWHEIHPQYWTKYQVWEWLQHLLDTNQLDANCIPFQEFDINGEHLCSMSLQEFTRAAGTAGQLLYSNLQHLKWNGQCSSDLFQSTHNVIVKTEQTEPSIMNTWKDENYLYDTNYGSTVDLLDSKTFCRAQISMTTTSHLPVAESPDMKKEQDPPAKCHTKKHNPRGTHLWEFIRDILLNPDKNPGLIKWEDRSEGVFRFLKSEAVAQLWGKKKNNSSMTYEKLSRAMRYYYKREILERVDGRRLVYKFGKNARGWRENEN
As to conditions: protein: recombinant; tags: N-terminal GST; dsDNA, one strand shown. In outline:
as §1

The target of assay [7] is SPI1 (Homo sapiens, UniProt P17947 1-270). To be noted: protein: recombinant; tags: N-terminal GST; dsDNA, one strand shown. In outline: as §1
In assay [8] the target is SPIB (Homo sapiens, UniProt Q01892 1-262). To be noted: protein: recombinant; tags: N-terminal GST; dsDNA, one strand shown. In outline:
as §1

For assay [9], the target named is T6, ELK3 (Homo sapiens, UniProt P41970 1-407).
T6 sequence: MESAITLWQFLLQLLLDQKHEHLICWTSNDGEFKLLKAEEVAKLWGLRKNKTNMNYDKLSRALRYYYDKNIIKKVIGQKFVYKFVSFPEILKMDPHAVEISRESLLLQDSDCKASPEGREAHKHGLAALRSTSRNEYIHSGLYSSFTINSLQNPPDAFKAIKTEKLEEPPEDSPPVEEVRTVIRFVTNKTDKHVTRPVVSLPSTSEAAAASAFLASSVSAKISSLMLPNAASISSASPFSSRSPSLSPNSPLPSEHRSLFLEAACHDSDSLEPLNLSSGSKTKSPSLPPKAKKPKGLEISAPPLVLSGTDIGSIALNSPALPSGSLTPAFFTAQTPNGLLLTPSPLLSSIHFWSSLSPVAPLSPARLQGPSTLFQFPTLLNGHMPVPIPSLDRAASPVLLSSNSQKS
As to conditions: protein: recombinant; tags: N-terminal GST; dsDNA, one strand shown. The gist of the method: as §1

Assay [10] concerns the target T7, FEV (Homo sapiens, UniProt Q99581 1-238).
T7 sequence: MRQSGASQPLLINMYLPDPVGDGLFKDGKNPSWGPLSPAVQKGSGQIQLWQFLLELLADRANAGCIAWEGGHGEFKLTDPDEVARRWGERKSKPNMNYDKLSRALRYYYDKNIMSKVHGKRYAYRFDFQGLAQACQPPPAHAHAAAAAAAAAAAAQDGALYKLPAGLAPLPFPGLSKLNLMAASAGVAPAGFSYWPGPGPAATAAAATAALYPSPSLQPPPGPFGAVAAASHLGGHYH
As to conditions: protein: recombinant; tags: N-terminal GST; dsDNA, one strand shown. The gist of the method:
as §1

Assay [11] addresses ETV5 (Homo sapiens, UniProt P41161 1-510). To be noted: protein: recombinant; tags: N-terminal GST; dsDNA, one strand shown. The gist of the method:
as §1

The target of assay [12] is HSF1 (Homo sapiens, UniProt Q00613 1-529). To be noted: protein: recombinant; tags: N-terminal GST; chain copies: 3; dsDNA, one strand shown. In outline: as §1
Chain of HSF1 (Q00613 whole entry): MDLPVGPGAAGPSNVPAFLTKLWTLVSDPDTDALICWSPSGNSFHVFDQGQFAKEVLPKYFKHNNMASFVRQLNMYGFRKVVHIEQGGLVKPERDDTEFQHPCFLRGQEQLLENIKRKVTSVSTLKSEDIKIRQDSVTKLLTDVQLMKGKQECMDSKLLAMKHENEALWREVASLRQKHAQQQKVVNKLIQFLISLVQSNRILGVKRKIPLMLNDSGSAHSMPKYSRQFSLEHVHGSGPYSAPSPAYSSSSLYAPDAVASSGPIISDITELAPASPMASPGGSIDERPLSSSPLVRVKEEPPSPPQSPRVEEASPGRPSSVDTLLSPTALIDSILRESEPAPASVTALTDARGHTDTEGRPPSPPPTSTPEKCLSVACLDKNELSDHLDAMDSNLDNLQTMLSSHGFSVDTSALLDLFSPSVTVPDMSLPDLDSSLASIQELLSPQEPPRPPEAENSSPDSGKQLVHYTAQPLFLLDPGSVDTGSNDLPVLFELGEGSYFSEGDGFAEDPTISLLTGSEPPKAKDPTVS
For assay [13], the target named is T8, SPIC (Homo sapiens, UniProt Q8N5J4 1-248).
T8 sequence: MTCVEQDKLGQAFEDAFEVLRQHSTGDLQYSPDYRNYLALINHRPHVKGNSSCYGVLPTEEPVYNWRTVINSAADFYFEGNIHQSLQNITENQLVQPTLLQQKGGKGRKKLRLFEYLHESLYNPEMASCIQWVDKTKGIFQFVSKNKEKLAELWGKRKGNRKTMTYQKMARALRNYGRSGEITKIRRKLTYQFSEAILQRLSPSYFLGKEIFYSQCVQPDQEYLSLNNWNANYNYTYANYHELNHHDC
As to conditions: protein: recombinant; tags: N-terminal GST; dsDNA, one strand shown. The gist of the method:
as §1

Assay [14] concerns the target ELF4 (Homo sapiens, UniProt Q99607 1-663). To be noted: protein: recombinant; tags: N-terminal GST; dsDNA, one strand shown. The gist of the method:
as §1

Assay [15] addresses T9, ELK4 (Homo sapiens, UniProt P28324-2 1-405).
T9 sequence: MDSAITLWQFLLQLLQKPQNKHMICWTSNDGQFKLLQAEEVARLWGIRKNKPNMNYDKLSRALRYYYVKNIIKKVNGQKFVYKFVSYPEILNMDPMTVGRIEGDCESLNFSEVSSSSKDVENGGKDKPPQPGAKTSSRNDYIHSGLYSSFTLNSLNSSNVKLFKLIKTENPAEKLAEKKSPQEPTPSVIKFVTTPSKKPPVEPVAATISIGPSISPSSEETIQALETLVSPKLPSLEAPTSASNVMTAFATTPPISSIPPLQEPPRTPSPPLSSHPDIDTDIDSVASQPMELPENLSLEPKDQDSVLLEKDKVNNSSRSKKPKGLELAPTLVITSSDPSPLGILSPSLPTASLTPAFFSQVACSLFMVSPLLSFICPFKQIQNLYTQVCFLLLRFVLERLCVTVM
As to conditions: protein: recombinant; tags: N-terminal GST; dsDNA, one strand shown. The gist of the method:
as §1

In assay [16] the target is T10, ETV2 (Homo sapiens, UniProt O00321 1-342).
T10 sequence: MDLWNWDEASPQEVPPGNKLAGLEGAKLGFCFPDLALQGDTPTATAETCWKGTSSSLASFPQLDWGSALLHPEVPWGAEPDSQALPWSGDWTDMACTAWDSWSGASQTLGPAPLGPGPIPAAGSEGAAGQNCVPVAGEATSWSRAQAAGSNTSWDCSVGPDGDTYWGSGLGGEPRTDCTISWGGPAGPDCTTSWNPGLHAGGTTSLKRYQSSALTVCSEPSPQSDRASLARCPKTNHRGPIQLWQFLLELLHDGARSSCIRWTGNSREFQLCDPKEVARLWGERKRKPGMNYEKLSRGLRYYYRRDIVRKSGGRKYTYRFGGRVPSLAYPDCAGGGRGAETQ
To be noted: protein: recombinant; tags: N-terminal GST; dsDNA, one strand shown. The gist of the method: as §1

In assay [17] the target is T11, ELF3 (Homo sapiens, UniProt P78545 1-371).
T11 sequence: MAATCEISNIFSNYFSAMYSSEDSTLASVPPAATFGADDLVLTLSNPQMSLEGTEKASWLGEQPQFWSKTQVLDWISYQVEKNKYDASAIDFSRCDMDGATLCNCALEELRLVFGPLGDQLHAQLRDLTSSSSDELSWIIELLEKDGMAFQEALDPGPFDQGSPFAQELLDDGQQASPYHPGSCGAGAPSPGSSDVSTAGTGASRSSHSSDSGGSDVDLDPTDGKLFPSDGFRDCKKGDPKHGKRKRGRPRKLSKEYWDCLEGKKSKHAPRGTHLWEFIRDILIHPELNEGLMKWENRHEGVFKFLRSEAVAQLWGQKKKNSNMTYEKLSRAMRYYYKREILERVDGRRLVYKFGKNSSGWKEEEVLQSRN
As to conditions: protein: recombinant; tags: N-terminal GST; dsDNA, one strand shown. The gist of the method: as §1

Assay [18] concerns the target ETV1 (Homo sapiens, UniProt P50549 1-477). As to conditions: protein: recombinant; tags: N-terminal GST; dsDNA, one strand shown. The gist of the method: as §1

Chain of ETV5 (P41161 whole entry): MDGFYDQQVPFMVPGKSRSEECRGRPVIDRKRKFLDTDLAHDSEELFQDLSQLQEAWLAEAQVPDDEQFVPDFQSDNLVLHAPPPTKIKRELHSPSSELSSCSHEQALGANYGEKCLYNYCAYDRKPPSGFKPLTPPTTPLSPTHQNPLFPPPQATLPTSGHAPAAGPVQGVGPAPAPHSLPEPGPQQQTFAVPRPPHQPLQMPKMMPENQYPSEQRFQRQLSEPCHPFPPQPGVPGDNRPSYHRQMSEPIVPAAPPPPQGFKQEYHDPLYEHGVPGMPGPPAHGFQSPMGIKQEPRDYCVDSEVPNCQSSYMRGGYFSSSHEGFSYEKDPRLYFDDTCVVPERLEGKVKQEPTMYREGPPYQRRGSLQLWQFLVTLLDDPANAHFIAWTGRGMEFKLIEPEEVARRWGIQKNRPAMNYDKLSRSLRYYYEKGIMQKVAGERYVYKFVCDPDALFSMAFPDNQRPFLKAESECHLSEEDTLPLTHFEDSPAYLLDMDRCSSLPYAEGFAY
Chain of ETV1 (P50549 whole entry): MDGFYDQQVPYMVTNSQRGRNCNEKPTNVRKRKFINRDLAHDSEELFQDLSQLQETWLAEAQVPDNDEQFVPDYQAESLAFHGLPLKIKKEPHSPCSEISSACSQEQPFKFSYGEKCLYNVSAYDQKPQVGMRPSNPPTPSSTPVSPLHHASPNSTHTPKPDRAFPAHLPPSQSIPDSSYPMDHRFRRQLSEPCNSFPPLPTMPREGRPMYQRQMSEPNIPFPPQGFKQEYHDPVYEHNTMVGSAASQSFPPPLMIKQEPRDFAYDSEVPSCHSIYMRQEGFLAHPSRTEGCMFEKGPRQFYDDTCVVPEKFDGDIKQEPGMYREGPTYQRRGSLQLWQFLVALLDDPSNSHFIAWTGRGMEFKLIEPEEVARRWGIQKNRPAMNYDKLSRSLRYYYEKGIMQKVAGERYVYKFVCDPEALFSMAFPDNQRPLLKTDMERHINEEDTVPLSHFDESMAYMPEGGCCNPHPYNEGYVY
Chain of ELF4 (Q99607 whole entry): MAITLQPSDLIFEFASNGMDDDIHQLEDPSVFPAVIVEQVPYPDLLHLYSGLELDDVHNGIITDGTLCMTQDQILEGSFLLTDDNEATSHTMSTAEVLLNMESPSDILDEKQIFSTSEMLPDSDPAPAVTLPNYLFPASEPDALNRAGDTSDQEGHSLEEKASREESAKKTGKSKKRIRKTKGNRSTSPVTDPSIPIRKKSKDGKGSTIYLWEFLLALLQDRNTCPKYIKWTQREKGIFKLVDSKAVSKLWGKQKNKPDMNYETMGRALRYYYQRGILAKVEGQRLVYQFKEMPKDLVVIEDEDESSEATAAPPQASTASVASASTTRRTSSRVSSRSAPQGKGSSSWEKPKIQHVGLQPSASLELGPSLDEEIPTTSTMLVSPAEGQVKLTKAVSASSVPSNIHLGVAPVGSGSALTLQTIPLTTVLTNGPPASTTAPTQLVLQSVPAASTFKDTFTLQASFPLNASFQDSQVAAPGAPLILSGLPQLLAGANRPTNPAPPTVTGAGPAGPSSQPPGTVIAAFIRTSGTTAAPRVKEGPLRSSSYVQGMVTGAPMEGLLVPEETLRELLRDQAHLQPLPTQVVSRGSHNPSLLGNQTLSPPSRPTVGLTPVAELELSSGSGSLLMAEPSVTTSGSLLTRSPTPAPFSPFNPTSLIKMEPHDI
Chain of SPIB (Q01892 whole entry): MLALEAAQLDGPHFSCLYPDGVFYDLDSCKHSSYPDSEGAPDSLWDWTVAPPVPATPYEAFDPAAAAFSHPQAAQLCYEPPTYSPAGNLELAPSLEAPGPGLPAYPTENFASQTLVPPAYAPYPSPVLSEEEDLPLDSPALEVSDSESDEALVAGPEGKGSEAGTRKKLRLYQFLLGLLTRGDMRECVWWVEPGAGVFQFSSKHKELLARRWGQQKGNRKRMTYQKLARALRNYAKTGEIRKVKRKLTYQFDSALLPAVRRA

As to GTTCCG, the binding signal in assay [1] was 1.81 fold enrichment (6-mer frequency, TF over GST control); in assay [2], 2.02 fold enrichment (6-mer frequency, TF over GST control); in assay [3], 1.64 fold enrichment (6-mer frequency, TF over GST control); in [4], 1.95 fold enrichment (6-mer frequency, TF over GST control); in [5], 1.78 fold enrichment (6-mer frequency, TF over GST control); in assay [6] it was 2.05 fold enrichment (6-mer frequency, TF over GST control). The binding signal in [7] was 2.19 fold enrichment (6-mer frequency, TF over GST control); in [8], 2.15 fold enrichment (6-mer frequency, TF over GST control); in assay [9] it was 1.71 fold enrichment (6-mer frequency, TF over GST control); in assay [10] it was 1.99 fold enrichment (6-mer frequency, TF over GST control); in assay [11], 1.94 fold enrichment (6-mer frequency, TF over GST control); in assay [12], 1.05 fold enrichment (6-mer frequency, TF over GST control). In addition, the binding signal in [13] is 2.08 fold enrichment (6-mer frequency, TF over GST control); in [14], 1.64 fold enrichment (6-mer frequency, TF over GST control); in assay [15], 1.79 fold enrichment (6-mer frequency, TF over GST control); in assay [16] it was 1.61 fold enrichment (6-mer frequency, TF over GST control); in assay [17] it was 1.82 fold enrichment (6-mer frequency, TF over GST control); in assay [18] it was 2.07 fold enrichment (6-mer frequency, TF over GST control).
